These sequences were tested against PUM1 PUF domain R4-PHA (Homo sapiens, UniProt Q14671 828-1176, N971P;Q975A) (assay: yeast three-hybrid, YBZ-1, SC-Leu-His + 0.5 mM 3-AT, 4 days). Settings: tags: N-Gal4 AD-HA kept; label: inside an RPR1-promoter hybrid RNA with tandem MS2 sites; ssRNA.
Procedure, shortened: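 The interaction score is the logarithmic change in variant frequency from input to selection. It uses log2, with a pseudocount of 1 for absent variants, and frequencies came from PCR-amplified, Illumina-sequenced repeat regions. The libraries were Pumilio-1 PUF domains randomized at the three base-contacting residues per repeat, co-expressed with matching RNA elements in strain YBZ-1 (LexA–MS2 coat fusion, HIS3 reporter). Plating lasted four days on SC-Leu (input) or SC-Leu-His + 0.5 mM 3-AT (selection).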

| Sequence | binding signal |
| --- | --- |
| GGCUAGAACUAGUGGAUCCCCCGGCGCCCGGCGGCUCGAGCCCGGGUAAGUGUAUAUAGUCUGCAUGCCGCCGGGCGCCAUGCCUGCAGGUCGACUCUAGAAAACAUG | 6.34 log2 enrichment (interaction score) |
| GGCUAGAACUAGUGGAUCCCCCGGCGCCCGGCGGCUCGAGCCCGGGUAAGUGUACAUAGUCUGCAUGCCGCCGGGCGCCAUGCCUGCAGGUCGACUCUAGAAAACAUG | 5.37 log2 enrichment (interaction score) |
| GGCUAGAACUAGUGGAUCCCCCGGCGCCCGGCGGCUCGAGCCCGGGUAAGUGUAAAUAGUCUGCAUGCCGCCGGGCGCCAUGCCUGCAGGUCGACUCUAGAAAACAUG | 6.46 log2 enrichment (interaction score) |

From article PMC8384837, “Expanding the binding specificity for RNA recognition by a PUF domain”
